Among the data in PubChem BioAssay (NCATS) are Potency values, retold here.

The structures appear in SMILES notation. Results filed as inconclusive are left out. A call without a number means that no potency is given here. Activity calls are given as the source filed them. The call rests on the fitted dose curve; in most records, active means well fitted inhibition curve with a large enough effect; inconclusive means small, poorly fitted or top-dose-only effect, or effect the other way; inactive means flat fitted curve, though single readings scatter.
Potency means the concentration at half of the fitted maximal effect.

The target of this assay is Ubiquitin carboxyl-terminal hydrolase 2 (Homo sapiens) (UniProt O75604). The experiment in a line: qHTS Validation Assay for Inhibitors of Ubiquitin-specific Protease USP2a Using CHOP2 as the Reporter (AID 463106). The note with it: USP2a cleavage of CHOP2 reporter, enzymatic; series mostly up to 38.3 µM. From the text: NIH Molecular Libraries Screening Centers Network [MLSCN]
Ubiquitin carboxyl-terminal hydrolase 2 (Homo sapiens), sequence (O75604 whole entry, looked up): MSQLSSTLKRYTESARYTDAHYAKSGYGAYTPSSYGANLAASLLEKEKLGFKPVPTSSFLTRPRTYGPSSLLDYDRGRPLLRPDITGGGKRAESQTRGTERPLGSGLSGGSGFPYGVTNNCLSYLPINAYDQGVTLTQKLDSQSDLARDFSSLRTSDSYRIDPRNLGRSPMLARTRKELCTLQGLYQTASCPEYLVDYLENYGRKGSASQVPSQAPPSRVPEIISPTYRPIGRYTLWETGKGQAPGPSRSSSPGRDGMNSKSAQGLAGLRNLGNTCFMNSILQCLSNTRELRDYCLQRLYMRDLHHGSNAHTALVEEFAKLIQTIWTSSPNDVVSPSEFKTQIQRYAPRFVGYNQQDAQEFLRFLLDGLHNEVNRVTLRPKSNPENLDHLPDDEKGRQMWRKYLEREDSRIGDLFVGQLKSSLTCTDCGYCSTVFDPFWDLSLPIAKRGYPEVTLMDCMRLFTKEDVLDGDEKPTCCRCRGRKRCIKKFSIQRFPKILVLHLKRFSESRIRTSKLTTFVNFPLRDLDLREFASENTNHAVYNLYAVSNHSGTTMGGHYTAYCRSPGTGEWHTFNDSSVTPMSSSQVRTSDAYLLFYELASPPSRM
NIH Chemical Genomics Center [NCGC]
PI Name: Nicholson, Ben. Progenra Inc, Malvern, PA
Homeostasis of cellular proteins is maintained through a combination of synthesis and degradation. The pathway that accounts for the majority of protein degradation is the ubiquitin-proteasomal pathway. Ubiquitin (Ub) is highly conserved in all cells and the generation of a multi-Ub chain typically targets proteins for degradation by the proteasome. However, ubiquitination is highly reversible and dynamic. Deubiquitination, the reverse process, is catalyzed through the action of enzymes referred to as isopeptidases or deubiquitinating enzymes (DUBs). This group of enzymes is collectively responsible for maintaining adequate pools of free ubiquitin and regulating the ubiquitination status of cellular proteins. The class of DUBs referred to as the ubiquitin-specific proteases (USP) family functions endoproteolytically to cleave Ub chains from a wide range of protein substrates. USP2a deubiquitinates fatty acid synthase (FASN) which has recently been identified as an emerging oncology target. To identify inhibitors of USP2a a cell-free assay was employed.
The reporter enzyme chosen is an enterokinase called CHOP2, which is activated when the Ub is cleaved by USP2. The free and now activated reporter can subsequently act on its reporter substrate. […] The assay was developed by Progenra, Inc. and has been licensed for sale by LifeSensors, Inc. as Ub-CHOP2-Reporter-Kit (#PR1101).
NCGC Assay Protocol Summary:
The assay buffer, prepared fresh at the day of the assay, contains 20mM Tris-HCl pH 8.0, 2mM CaCl2, 2mM beta-Mercaptoethanol, 0.05% CHAPS. 3ul of 20nM (10nM final) USP2 core, which is stored on ice, is dispensed into a medium-binding black solid Kalypsys 1,536 well plate using the Kalypsys dispenser. The assay plate is then pinned with 23nL compound with the Kalypsys pintool in columns 5-48. The controls are pinned as follows: column 1 two-fold dilutions of 2M NEM in duplicate; column 2 2M NEM (final concentration 38.2mM); column 3&4 DMSO. The assay plate is incubated at RT for 30min. Subsequently, 1.5uL of 100nM (25nM final) Ub-CHOP2 and 1.5uL of 100nM (25nM final) Reporter Substrate (both stored on ice and protected from light) were dispensed into the plate using the Kalypsys dispenser. Plates were read after 60min RT incubation on a ViewLux (Perkin Elmer) plate reader using the following wavelengths Ex 485nm /Em 531nm.
Data were normalized to the to AC100 inhibition (NEM). Concentration-response curves were fitted to the normalized data and the concentration-response curves were then classified based on curve quality (r2), response magnitude and degree of measured activity. The time zero reading was used to flag fluorescence artifacts.
Keywords: ubiquitination, deubiquitination, proteases, profluorescent, MLSMR, MLPCN, NIH Roadmap, qHTS, NCGC
On the technique in general: qHTS replaces the single test concentration by a dilution series.
For `O=Nc1c(-c2c(O)[nH]c3ccccc23)[nH]c2ccccc12`, the Potency entry was “inactive”.

As for `O=C1c2ccccc2C(=O)c2c(NCCc3ccc(O)cc3)ccc(NCCc3ccc(O)cc3)c21`, the Potency entry is “inactive”.

Consider `C1CCC(N=C(NC23CC4CC(CC(C4)C2)C3)N2CCOCC2)CC1`, for which the Potency result is “inactive”.

As to `CC[N+](CC)(CC)CC`, the Potency entry was “inactive”.

Consider `N.N.O=C(O)C1(C(=O)O)CCC1.[Pt+2]`, for which the Potency entry is “inactive”.

Turning to `Oc1cc2c(c(Cl)c1O)CCNCC2c1ccccc1` (stereo not drawn), the Potency result was “inactive”.

Regarding `CN1C2CCCC1CC(NC(=O)c1nn(C)c3ccccc13)C2` (stereo not drawn), the Potency entry was “inactive”.

As for `S=C(Nc1ccccc1)Nc1nccs1`, the Potency entry was “inactive”.

As for `Nc1c(S(=O)(=O)O)cc(Nc2ccc(Nc3nc(Cl)nc(Nc4ccc(S(=O)(=O)O)cc4)n3)c(S(=O)(=O)O)c2)c2c1C(=O)c1ccccc1C2=O`, the Potency is 4.65 µM (active).

Consider `Cc1cccc(/C=C/c2ccccc2)n1`, for which the Potency result was “inactive”.

For `N#C/C(=C\c1ccc(O)c(O)c1)C(=O)Nc1ccccc1`, the Potency entry was “inactive”.

For `CCc1ccc(/C=C2/SC(=S)NC2=O)cc1`, the Potency result was “inactive”.

Turning to `C[C@H](Cc1ccccc1)Nc1ncnc2c1ncn2[C@@H]1O[C@H](CO)[C@@H](O)[C@H]1O`, the Potency result is “inactive”.
